Here are results for nine compounds from ChEMBL document CHEMBL2218924, “A broad activity screen in support of a chemogenomic map for kinase signalling research and drug discovery” (Biochem J, 2013).

Assay [1] addresses T1, Ephrin type-B receptor 1 (Homo sapiens) (UniProt P54762).
T1 sequence (whole entry): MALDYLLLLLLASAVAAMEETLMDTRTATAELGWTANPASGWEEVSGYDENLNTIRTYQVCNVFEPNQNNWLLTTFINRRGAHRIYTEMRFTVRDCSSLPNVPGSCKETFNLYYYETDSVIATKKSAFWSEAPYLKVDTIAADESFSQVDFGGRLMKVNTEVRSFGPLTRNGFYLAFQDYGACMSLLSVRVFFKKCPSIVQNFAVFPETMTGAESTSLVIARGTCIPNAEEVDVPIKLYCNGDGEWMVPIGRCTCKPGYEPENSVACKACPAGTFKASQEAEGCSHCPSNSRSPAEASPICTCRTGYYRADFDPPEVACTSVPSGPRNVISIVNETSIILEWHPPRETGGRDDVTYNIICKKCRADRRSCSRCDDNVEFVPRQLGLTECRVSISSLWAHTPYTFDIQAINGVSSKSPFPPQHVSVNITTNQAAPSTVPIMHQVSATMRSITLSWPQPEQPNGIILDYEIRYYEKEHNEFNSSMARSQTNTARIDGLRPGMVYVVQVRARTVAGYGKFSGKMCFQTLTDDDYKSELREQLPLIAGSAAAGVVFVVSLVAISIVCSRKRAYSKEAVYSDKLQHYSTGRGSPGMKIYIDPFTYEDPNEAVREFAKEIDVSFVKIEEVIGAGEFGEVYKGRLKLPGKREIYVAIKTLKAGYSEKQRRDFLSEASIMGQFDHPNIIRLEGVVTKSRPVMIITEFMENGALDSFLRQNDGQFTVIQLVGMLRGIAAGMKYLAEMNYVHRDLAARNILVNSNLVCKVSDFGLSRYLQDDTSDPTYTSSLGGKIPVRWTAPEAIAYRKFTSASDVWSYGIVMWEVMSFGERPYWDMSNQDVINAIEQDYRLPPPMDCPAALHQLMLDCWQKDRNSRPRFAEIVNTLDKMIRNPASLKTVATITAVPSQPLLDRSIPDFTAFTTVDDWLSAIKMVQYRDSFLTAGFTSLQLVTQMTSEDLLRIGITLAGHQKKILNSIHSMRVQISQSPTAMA
The conditions noted are these: at 10 µM.

Assay [2] has as its target T2, Ephrin type-B receptor 2 (Homo sapiens) (UniProt P29323).
T2 sequence (whole entry): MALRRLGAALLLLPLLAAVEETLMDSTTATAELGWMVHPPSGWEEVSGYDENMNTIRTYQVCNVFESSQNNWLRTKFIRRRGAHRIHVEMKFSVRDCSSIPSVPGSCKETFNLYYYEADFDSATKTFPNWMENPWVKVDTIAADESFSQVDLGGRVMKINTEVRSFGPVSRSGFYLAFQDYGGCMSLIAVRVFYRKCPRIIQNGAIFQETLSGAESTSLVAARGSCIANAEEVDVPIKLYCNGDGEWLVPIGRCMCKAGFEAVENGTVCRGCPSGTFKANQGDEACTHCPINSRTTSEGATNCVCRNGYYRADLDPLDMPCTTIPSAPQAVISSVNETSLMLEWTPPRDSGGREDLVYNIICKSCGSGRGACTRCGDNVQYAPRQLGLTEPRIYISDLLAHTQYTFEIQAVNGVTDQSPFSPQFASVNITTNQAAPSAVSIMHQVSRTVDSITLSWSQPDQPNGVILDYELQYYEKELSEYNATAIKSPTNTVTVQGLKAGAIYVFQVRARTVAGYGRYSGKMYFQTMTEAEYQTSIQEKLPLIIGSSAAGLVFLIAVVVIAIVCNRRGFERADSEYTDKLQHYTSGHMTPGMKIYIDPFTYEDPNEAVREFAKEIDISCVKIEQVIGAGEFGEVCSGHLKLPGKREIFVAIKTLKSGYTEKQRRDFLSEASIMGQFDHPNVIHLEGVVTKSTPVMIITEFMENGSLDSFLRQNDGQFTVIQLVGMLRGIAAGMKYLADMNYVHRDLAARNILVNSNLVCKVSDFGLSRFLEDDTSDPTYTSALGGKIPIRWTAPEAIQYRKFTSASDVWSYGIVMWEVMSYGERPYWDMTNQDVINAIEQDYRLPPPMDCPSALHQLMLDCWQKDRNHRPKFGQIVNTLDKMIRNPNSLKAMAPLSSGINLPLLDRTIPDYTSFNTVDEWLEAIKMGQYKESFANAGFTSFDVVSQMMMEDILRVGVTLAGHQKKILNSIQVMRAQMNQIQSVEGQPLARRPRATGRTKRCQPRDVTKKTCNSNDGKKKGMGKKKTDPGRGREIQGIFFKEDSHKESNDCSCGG
To be noted: at 1 µM.

Assay [3] has as its target T2, Ephrin type-B receptor 2 (Homo sapiens). To be noted: at 10 µM.
Assay [4] has as its target T3, Ephrin type-B receptor 3 (Homo sapiens) (UniProt P54753).
T3 sequence (whole entry): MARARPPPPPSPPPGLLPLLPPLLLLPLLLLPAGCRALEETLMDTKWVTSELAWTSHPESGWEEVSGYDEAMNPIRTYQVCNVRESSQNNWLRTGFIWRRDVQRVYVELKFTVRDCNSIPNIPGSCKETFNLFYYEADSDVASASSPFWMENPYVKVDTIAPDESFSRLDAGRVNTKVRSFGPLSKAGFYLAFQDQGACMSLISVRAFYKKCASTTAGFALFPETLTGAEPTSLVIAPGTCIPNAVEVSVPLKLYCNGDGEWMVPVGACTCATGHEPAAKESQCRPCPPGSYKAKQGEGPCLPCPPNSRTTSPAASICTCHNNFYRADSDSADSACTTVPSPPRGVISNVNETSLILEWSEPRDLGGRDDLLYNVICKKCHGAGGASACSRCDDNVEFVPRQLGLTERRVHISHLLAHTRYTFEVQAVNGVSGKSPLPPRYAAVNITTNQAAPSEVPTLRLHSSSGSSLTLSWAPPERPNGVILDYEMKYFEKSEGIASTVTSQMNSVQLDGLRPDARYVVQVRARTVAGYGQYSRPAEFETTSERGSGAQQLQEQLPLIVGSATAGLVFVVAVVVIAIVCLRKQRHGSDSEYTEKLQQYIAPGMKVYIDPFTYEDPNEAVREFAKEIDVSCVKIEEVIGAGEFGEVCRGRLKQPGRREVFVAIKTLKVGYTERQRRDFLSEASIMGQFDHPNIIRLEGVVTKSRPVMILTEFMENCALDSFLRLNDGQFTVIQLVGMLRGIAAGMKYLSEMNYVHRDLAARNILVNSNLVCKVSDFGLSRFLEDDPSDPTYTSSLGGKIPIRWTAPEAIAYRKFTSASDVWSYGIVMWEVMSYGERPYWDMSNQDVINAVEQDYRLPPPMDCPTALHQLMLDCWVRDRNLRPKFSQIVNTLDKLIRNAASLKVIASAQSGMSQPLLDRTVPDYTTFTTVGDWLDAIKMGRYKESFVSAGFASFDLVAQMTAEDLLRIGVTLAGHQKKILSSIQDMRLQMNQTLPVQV
To be noted: at 1 µM.

Assay [5] deals with T3, Ephrin type-B receptor 3 (Homo sapiens). To be noted: at 10 µM.
The target of assay [6] is T4, Ephrin type-B receptor 4 (Homo sapiens) (UniProt P54760).
T4 sequence (whole entry): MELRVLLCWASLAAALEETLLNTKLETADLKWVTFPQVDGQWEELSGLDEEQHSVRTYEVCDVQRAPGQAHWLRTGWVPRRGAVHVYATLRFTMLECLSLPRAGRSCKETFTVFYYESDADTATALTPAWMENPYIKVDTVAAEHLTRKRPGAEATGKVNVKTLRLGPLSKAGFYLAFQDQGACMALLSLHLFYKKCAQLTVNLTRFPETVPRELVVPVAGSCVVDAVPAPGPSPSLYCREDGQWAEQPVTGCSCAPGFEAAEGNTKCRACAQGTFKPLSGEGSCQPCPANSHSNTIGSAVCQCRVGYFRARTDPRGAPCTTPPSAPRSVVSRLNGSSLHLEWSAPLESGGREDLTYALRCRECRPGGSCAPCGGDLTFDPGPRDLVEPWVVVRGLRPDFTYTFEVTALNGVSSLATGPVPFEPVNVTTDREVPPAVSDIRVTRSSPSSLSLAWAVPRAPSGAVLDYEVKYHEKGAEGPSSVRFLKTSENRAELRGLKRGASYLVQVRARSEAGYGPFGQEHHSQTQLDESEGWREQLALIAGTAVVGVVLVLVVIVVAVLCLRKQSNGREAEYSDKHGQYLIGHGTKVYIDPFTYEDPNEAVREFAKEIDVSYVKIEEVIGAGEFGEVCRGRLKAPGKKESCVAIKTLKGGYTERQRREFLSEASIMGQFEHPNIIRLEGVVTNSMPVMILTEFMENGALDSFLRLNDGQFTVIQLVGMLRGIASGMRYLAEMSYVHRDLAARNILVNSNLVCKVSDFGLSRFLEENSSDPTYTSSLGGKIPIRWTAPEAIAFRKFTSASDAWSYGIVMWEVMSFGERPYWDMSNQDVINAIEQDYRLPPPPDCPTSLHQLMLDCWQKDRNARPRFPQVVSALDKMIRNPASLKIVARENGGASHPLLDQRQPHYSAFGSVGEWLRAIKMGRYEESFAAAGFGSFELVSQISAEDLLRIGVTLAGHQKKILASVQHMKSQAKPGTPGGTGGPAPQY
To be noted: at 1 µM.

Assay [7] concerns the target T4, Ephrin type-B receptor 4 (Homo sapiens). To be noted: at 10 µM.
Assay [8] concerns the target Receptor tyrosine-protein kinase erbB-4 (Homo sapiens) (UniProt Q15303). To be noted: at 1 µM.
For assay [9] the target is unchanged. The conditions noted are these: at 10 µM.
In assay [10] the target is Focal adhesion kinase 1 (Homo sapiens) (UniProt Q05397). The conditions noted are these: at 1 µM.
Sequence of Focal adhesion kinase 1 (Homo sapiens) (Q05397 2-1052 limits assumed): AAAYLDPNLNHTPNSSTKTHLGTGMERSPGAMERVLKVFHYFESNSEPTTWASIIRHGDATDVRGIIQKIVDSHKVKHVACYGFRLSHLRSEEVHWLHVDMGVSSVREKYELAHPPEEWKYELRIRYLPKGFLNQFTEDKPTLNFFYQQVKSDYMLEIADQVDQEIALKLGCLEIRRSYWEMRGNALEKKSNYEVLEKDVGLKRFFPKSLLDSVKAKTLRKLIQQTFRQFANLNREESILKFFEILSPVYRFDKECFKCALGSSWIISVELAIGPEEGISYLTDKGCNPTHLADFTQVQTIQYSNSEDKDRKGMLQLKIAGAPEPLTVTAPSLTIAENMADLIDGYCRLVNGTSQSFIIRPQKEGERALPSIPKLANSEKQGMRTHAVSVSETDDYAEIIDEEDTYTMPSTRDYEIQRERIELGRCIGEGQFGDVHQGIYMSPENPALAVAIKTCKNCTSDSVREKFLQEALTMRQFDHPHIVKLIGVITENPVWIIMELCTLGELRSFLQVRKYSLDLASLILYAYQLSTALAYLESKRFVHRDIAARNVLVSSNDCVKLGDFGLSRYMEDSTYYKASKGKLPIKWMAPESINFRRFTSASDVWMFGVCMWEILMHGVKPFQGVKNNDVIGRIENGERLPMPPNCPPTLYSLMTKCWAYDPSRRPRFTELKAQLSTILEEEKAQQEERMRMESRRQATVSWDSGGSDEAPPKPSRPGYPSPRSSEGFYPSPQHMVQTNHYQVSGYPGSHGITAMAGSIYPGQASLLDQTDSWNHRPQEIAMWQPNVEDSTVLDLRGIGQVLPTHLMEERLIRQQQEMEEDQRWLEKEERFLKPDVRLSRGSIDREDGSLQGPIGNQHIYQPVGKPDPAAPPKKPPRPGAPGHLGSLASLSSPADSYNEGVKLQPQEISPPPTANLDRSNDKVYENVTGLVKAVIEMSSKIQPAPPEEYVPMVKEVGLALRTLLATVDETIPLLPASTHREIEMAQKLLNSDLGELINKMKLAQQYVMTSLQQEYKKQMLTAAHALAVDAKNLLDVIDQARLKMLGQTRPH

Sequence of Receptor tyrosine-protein kinase erbB-4 (Homo sapiens) (Q15303 whole entry): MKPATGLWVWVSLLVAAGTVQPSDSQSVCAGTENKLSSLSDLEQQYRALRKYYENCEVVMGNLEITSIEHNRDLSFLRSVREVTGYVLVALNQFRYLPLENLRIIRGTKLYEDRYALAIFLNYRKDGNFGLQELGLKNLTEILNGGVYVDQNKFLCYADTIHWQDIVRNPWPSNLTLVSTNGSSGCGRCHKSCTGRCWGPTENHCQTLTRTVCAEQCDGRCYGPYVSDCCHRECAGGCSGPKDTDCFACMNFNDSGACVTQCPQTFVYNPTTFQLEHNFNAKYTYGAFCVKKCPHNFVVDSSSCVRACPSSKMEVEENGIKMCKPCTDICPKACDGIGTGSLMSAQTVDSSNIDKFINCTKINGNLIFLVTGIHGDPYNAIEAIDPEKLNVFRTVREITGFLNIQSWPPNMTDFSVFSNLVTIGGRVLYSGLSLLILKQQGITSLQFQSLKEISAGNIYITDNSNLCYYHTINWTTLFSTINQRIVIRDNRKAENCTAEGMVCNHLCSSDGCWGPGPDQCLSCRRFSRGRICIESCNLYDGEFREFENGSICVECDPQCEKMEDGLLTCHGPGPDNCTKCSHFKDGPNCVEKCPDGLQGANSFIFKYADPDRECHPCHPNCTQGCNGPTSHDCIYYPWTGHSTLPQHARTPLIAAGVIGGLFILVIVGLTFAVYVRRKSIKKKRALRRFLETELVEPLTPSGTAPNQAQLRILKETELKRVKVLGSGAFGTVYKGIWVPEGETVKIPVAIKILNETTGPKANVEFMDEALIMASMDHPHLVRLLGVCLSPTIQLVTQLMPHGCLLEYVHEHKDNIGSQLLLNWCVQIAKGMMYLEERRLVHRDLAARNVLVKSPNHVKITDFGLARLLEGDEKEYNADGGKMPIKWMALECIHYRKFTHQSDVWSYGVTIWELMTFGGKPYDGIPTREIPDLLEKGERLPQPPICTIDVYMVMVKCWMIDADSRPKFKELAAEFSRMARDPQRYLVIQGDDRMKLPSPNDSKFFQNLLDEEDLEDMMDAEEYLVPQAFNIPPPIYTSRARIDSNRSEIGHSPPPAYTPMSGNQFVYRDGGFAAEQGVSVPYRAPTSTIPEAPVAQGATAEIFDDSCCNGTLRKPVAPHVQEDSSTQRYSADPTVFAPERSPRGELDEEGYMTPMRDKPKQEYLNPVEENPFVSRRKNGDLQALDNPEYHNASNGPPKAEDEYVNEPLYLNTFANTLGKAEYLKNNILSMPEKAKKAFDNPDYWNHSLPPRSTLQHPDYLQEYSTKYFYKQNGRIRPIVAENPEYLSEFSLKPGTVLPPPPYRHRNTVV

By residual activity is commonly meant the signal under treatment as a percentage of the control signal. Consider `NC(=O)c1ccc2[nH]c(-c3ccc(Oc4ccc(Cl)cc4)cc3)nc2c1`, for which the residual activity in assay [1] was 94%; in assay [2] it was 110%; in assay [3], 128%; in assay [4], 102% (inactive); in assay [5] it was 94%; in assay [6], 89%. The residual activity in [7] was 93%; in assay [8] it was 106%; in [9], 126%; in assay [10], 91%.
For `Cc1nc2cc3nc(-c4cccs4)cnc3cc2n1C`, the residual activity in assay [1] is 91%; in [2] it was 117%; in [3], 107%; in assay [4] it was 107% (inactive); in assay [5], 124%; in assay [6], 108%. Moreover, the residual activity in [7] was determined as 119%; in [8] it was 116%; in assay [9], 113%; in assay [10], 80%.
Turning to `Nc1n[nH]c2nnc(-c3c(-c4ccccc4)nn4ccccc34)cc12`, the residual activity in assay [1] is 87%; in assay [2] it was 117%; in assay [3] it was 110%; in assay [4] it was 101% (inactive); in assay [5] it was 104%; in assay [6], 83%. Also, the residual activity worked out at 67% in assay [7], 81% in assay [8], 57% in assay [9] and 96% in [10].
Consider `O=C1NC(=O)/C(=C\c2ccc3nccnc3c2)S1`, for which the residual activity was 96% in [1]; 98% in assay [2]; 119% in assay [3]; 113% (inactive) in assay [4]; 104% in assay [5]; 95% in [6]. Also, the residual activity was 111% in assay [7], 88% in assay [8], 92% in assay [9] and 90% in [10].
For `COc1ccc(OC)c2c(=S)c3ccccc3[nH]c12`, the residual activity in assay [1] is 83%; in assay [2] it was 114%; in assay [3], 118%; in [4] it was 114% (inactive); in [5], 101%; in [6], 97%. For the same compound, the residual activity in [7] came out at 102%; in assay [8], 80%; in assay [9], 77%; in [10], 91%.
As for `O=c1cc(-c2cccc3c2Sc2ccccc2S3)oc(N2CCOCC2)c1`, the residual activity was 92% in assay [1]; 112% in [2]; 126% in [3]; 119% (inactive) in assay [4]; 121% in assay [5]; 113% in assay [6]. The residual activity in assay [7] amounted to 118%; in assay [8], 105%; in assay [9], 92%; in assay [10], 109%.
For `Cn1cc(/C=C2\C(=O)Nc3ccc(S(N)(=O)=O)cc32)c2ccccc21`, the residual activity in [1] is 21%; in [2], 73%; in assay [3] it was 49%; in assay [4], 100% (inactive); in assay [5], 117%; in [6], 57%. Besides, the residual activity in [7] is 11%; in assay [8] it was 94%; in assay [9] it was 85%; in assay [10], 103%.
As for `O=C1NC(=O)c2cc(Nc3ccc(F)cc3)c(Nc3ccc(F)cc3)cc21`, the residual activity is 60% in assay [1]; 105% in [2]; 69% in assay [3]; 100% (inactive) in assay [4]; 105% in [5]; 95% in assay [6]. Besides, the residual activity in assay [7] was 56%; in [8] it was 87%; in assay [9], 35%; in assay [10], 137%.
For the compound `O=C1Nc2cc(Br)ccc2/C1=C1/Nc2ccccc2/C1=N\O`, the residual activity in [1] was 42%; in [2], 33%; in assay [3] it was 22%; in [4], 100% (inactive); in [5] it was 95%; in assay [6], 17%. Further, the residual activity was 4% in assay [7], 84% in [8], 88% in assay [9] and 59% in [10].
